KKLEB cytotox: cytotoxicity in KKLEB CF airway cells, primary screen, cytotoxicity control for CF NF-kB inhibitor project, cell-based, uHTS, fluorescence assay plates; activity change (cytotoxicity), % at 5 µM; KKLEB CF airway cells viability, ATPlite luminescence, overnight; stronger effect = lower value; cells stimulated with P. aeruginosa culture filtrate; 360,000 compounds, 0.36% hits;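 active = corrected activity change at or below -50% at 5 µM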
CF NFkB block: inhibitors of PAF-induced NF-kB signaling, primary screen, cell-based, GFP fluorescence, uHTS; inhibition, % at 5 µM; KKLEB NF-kB-GFP reporter, GFP fluorescence overnight; 360,000 compounds, 0.86% hits;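 active = at least 50% inhibition at 5 µM, scaled per plate between neutral and stimulator controls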;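 also: PAF is a Pseudomonas aeruginosa culture filtrate used as stimulus; plate controls were PAF-stimulated DMSO wells for no effect and unstimulated DMSO wells for full effect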
LGR2 antag: inhibitors of bursicon-induced LGR2 CRE-luciferase signal, primary screen, cell-based, HEK293, CRE-luciferase reporter, bursicon stimulation; AID 720647, 2013; bursicon-stimulated, 4 h; inhibition, % at 9.99 µM; 380,000 compounds, 0.35% hits; Drosophila bursicon receptor LGR2 (rickets);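 active = drop in luminescence signal, shown as inhibition above about 50% in the replicate tests, limit read from the data, passing the limit was not always enough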;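 also: agonist challenge used bursicon conditioned medium at about half maximal strength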
TWEAK Fn14 block: inhibitors of TWEAK-Fn14 signaling, primary screen, luciferase reporter cells, uHTS | inhibition, % at 10 µM | 360,000 compounds, 2% hits | TWEAK-stimulated Fn14 reporter cells, luciferase luminescence, 8 h; in the data active = inhibition above about 50%
EWS-Fli block: EWS/Fli-driven NR0B1 reporter inhibitors, primary screen, A673 cells, NR0B1 luciferase, luminescence, MLPCN library. viability-normalised. inhibition, % at 12.6 µM. 350,000 compounds, 0.67% hits. AID 651661, 2012;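 active = mean inhibition of at least 50% after viability correction, with every replicate also passing that limit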;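 also: firefly luciferase signal divided by Alamar Blue viability fluorescence both relative to DMSO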
TROY NFkB inh: inhibitors of TROY-driven NF-kB signaling, primary screen, Q293 LMP1-TROYcd cells, NF-kB luciferase, uHTS; Q293 LMP1-TROYcd NF-kB luciferase reporter, 4 h; inhibition, % at 10 µM; 360,000 compounds, 0.98% hits; AID 1347056, 2019;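 active = compounds whose plate-normalised and pattern-corrected inhibition of the luciferase reporter signal at the single screening dose is 50% or more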
Numbers without * were called inactive; u = inconclusive; x = no result shown. This is a sample that favours compounds with a hit; in the whole collection about 2.6% have one here.

SMILES	KKLEB cytotox	CF NFkB block	LGR2 antag	TWEAK Fn14 block	EWS-Fli block	TROY NFkB inh
O=C(Nc1cccc(S(=O)(=O)N2CCCCC2)c1)c1ccc2c(=O)n3c(nc2c1)CCCCC3	6	6	41	71*	x	55*
CN(C)C(=O)C[C@@H]1CC[C@@H]2[C@H](COc3ccc(NC(=O)C4CCOCC4)cc3C(=O)N2C)O1	x	x	4	x	-7	x
Cc1ccc(S(=O)(=O)Nc2ccc3c(c2)C(=O)N([C@@H](C)CO)C[C@@H](C)[C@@H](CN(C)Cc2ccncc2)OCCCC[C@@H](C)O3)cc1	x	x	-13	x	1	x
COc1ccc(C(=O)NC(=O)Nc2cc(C)ccn2)cc1	-55*	7	74*	97*	73*	79*
Cn1c(CSCc2ccc(Cl)cc2)nnc1SCC(=O)Nc1nccs1	4	-5	1	19	x	29
CCOC(=O)c1c(NC(=O)CSc2nnc(-c3c[nH]c4ccccc34)n2CCOC)sc2c1CCCCC2	16	-9	28	53*	7	3
O=C(NCCc1ccccc1)c1ccc(Cl)c(S(=O)(=O)N2CCCC2)c1	-3	22	x	-12	x	-29
O=C(NC(c1ccc(Cl)cc1)c1c(O)ccc2ccccc12)c1ccccc1 (stereo not given)	-62*	64*	u	66*	x	52*
Cc1ccc(S(=O)(=O)N2CC(=O)Nc3ccccc32)c(C)c1NS(C)(=O)=O	-5	-2	13	-4	-5	6
O=C(Nc1ccc(N2CCN(C(=O)c3cccs3)CC2)cc1)c1ccc([N+](=O)[O-])o1	-56*	107*	13	5	x	-11
CCCNC(=O)N(C)C[C@H]1Oc2ncc(/C=C/c3ccccc3)cc2C(=O)N([C@@H](C)CO)C[C@H]1C	x	x	-9	x	4	x
CCCCn1c(NCc2ccccc2NS(=O)(=O)c2ccc(C)cc2)nc2ccccc21	-1	-6	x	47	x	10
CC(C)(C)CC(=O)O/N=C(\N)c1ccccn1	7	1	62*	61*	x	0
CC(C)Cc1nnc(NC(=O)CC(=O)Nc2ccccc2C(=O)O)s1	-1	-6	x	51*	x	-5
O=C(C[C@@H]1CC[C@@H]2[C@H](COC[C@H](O)CN2S(=O)(=O)c2cccc(F)c2)O1)NCc1ccncn1	x	x	4	x	-2	x
COc1cc(C(=O)Nc2ccc3c(c2)nc(C)n3C)cc(OC)c1OC	-14	-1	-26	-1	17	-1
C[C@H](CO)N1C[C@H](C)[C@H](CN(C)Cc2ccc(C(F)(F)F)cc2)Oc2ccc(NS(=O)(=O)c3cn(C)cn3)cc2C1=O	x	x	8	x	4	x
Cc1ccccc1C(=O)NC1CCN(C(=O)NC2CCCCC2)CC1	-6	1	9	53*	2	3
N/C(=N\S(=O)(=O)c1cc(C(F)(F)F)cc(C(F)(F)F)c1)c1ccc(Cl)cc1	-7	8	43	17	33	60*
O=C(c1cc(Cl)ccc1[N+](=O)[O-])n1cnc2ccccc21	-2	5	-18	4	58*	15
Cc1ccc(C(=O)Nc2ccccc2C(=O)O)cc1S(=O)(=O)NCc1ccccc1	16	-1	8	-6	-4	14
CCN1CCN(Cc2ccc(NC(=O)c3cc(NC(=O)c4cncc(-c5cccs5)c4)cc(OC)c3)cc2C(F)(F)F)CC1	-16	35	30	-64	64*	8
O=C(Nc1nnc(SCC(=O)N2CCCc3ccccc32)s1)c1cccc2ccccc12	15	-1	22	-12	88*	-25
C[C@H](CO)N1C[C@H](C)[C@@H](CN(C)Cc2ccc(C(F)(F)F)cc2)OCCCC[C@H](C)Oc2ccc(NC(=O)Nc3ccc(F)cc3)cc2C1=O	x	x	12	x	12	x
COc1cccc(NC(=O)N2C3CCCC2CC(NC(=O)C2CC2)C3)c1 (stereo not given)	2	-14	9	8	x	17
SMILES	KKLEB cytotox	CF NFkB block	LGR2 antag	TWEAK Fn14 block	EWS-Fli block	TROY NFkB inh
COc1ccc2c(c1)CCc1c(C(=O)Nc3c(C)nn(Cc4ccccc4)c3C)noc1-2	6	-2	x	47	x	35
CCCCCc1nc2sc3c(c2c(=O)n1NC(=O)c1ccc([N+](=O)[O-])cc1)CC(C)(C)OC3	-8	45	14	70*	12	48
C[C@@H]1CN([C@@H](C)CO)C(=O)c2cccc(NC(=O)C3CC3)c2O[C@H]1CN(C)S(C)(=O)=O	x	x	13	x	0	x
O=C(C[C@@H]1CC[C@@H]2[C@H](COC[C@H](O)CN2Cc2nccs2)O1)NCc1ccc(F)cc1	x	x	0	x	0	x
CC(C)Nc1nc(Nc2ccc(C#N)cc2)c2sccc2n1	-17	22	-11	30	17	0
COc1ccc(NC(=S)NCc2ccc3c(c2)OCO3)cc1	0	22	14	5	65*	27
COc1ccc2c3c(n(C)c2c1)[C@@H](CO)N(Cc1ccccc1F)CC31CCN(CC2CC2)CC1	x	x	-11	x	-3	x
O=C(/C=C/c1ccccc1)CC(O)(c1ccccc1)C(F)(F)F (stereo not given)	-58*	53*	x	88*	x	64*
C[C@]12C=CC(=O)C=C1CC[C@@H]1C2[C@@H](O)C[C@@]2(C)C1CC[C@]2(O)C(=O)COC(=O)CCC(=O)O (stereo not given in full)	2	74*	17	-16	2	18
